From PubChem
SKKanGAS inh: SKKanGAS growth inhibition; inhibition, % at 7.5 µM; S. pyogenes SKKanGAS, kanamycin growth, BacTiter-Glo, 6 h; 1.3% of 300,000 active;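 active means mean replicate score, as percent of positive control median, at least 50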;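 further: strain carries kanamycin resistance gene driven by streptokinase promoter and grows in 40 µg/ml kanamycin; loss of luminescence reflects streptokinase promoter inhibition or plain growth inhibition; 0% = median of DMSO wells and 100% = positive control at its reference dose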
ATG4B inhibitor: blocks human ATG4B protease cleavage of LC3 substrate. 0.51% of 340,000 active. inhibition, % at 8.33 µM. ATG4B cleavage of LC3-PLA2, NBD-HPC fluorescence, 1 h. Q9Y4P1. AID 504462; in the data active means inhibition above about 40%
Target sequence (Q9Y4P1 whole entry, looked up): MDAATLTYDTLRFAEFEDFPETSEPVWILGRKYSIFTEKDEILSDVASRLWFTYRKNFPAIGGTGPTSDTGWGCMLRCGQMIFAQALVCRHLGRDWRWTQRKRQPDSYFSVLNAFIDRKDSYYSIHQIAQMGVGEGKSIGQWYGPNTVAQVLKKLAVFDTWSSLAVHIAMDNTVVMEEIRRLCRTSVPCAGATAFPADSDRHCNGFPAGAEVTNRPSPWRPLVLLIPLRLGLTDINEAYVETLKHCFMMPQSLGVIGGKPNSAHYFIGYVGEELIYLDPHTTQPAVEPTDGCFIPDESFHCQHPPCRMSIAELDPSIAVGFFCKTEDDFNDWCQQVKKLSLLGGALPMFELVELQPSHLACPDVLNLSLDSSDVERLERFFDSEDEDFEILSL
PfHsp90 yeast 2: growth inhibition of yeast expressing Plasmodium Hsp90. S. cerevisiae expressing PfHsp90, BacTiter-Glo ATP, 48 h; yeast lacking PDR1 and PDR3 efflux regulators. inhibition, % at 9.4 µM. AID 504621. 0.32% of 310,000 active;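 active means every replicate shows inhibition above about 80%, whatever the replicate mean, limit read from the data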;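 further: 0% = DMSO neutral controls and 100% = 20 µM radicicol positive controls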
tim10-1 inh: tim10-1 yeast growth inhibition; S. cerevisiae tim10-1 ts strain growth, BacTiter-Glo, 24 h; AID 463190; 2.2% of 330,000 active; inhibition, % at 20 µM;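 active means inhibition of at least 40%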;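 further: mutant grown at 25 °C; 0% = DMSO wells with yeast and 100% = wells holding no yeast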
TIM10 inh: TIM10 yeast growth inhibition; S. cerevisiae TIM10 strain growth, BacTiter-Glo luminescence, 24 h; inhibition, % at 10 µM; 1.4% of 330,000 active; AID 463195;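 active means inhibition of 40% or more at the single tested concentration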;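 further: wild-type TIM10 isogenic control strain grown at permissive 25 °C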
tim23-1 inh: inhibits growth of tim23-1 mutant yeast; inhibition, % at 20 µM; 1.3% of 330,000 active; AID 463212; S. cerevisiae tim23-1 growth, BacTiter-Glo luminescence, 24 h;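 active means growth inhibition of the mutant yeast at or above 50%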;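 further: temperature-sensitive mutant grown at 25 °C; plate controls were DMSO-treated mutant yeast for no effect and medium wells lacking yeast for full effect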
tim10-1 conf: confirmation of tim10-1 mutant yeast growth inhibitors. shares compounds with tim10-1 inh. S. cerevisiae tim10-1 ts strain growth, BacTiter-Glo, 24 h. inhibition, % at 20 µM. 56% of 7,400 active. AID 463213;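 active means inhibition of yeast growth at or above a set limit in either of two repeat tests at 20 µM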;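 further: tim10-1 mutant grown at permissive 25 °C to find synthetic lethal compounds; 0% = DMSO yeast wells and 100% = medium wells without yeast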
tim10 confirm: TIM10 yeast growth inhibition, confirmed; shares compounds with TIM10 inh; S. cerevisiae tim10 strain growth, BacTiter-Glo luminescence, 24 h; inhibition, % at 10 µM; 63% of 4,600 active;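 active means inhibition of yeast growth at or above a set limit in either of two replicates at 10 µM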;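 further: this counterscreen used the strain with wild-type TIM10; 0% = yeast with DMSO and 100% = medium wells lacking yeast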
tim23-1 conf: tim23-1 yeast growth inhibition, confirmed; shares compounds with tim23-1 inh; S. cerevisiae tim23-1 growth, BacTiter-Glo luminescence, 24 h; inhibition, % at 20 µM; 83% of 4,400 active;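 active means inhibition above about 39% in either of two replicate wells at 20 µM, limit read from the data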;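 further: temperature-sensitive tim23-1 mutant grown at 25 °C; 0% = DMSO wells with yeast and 100% = medium wells without yeast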
Active calls of the source: *; . = not tested or not shown. Rows were chosen to be rich in hits. Some 4.7% of all compounds tested hit in one or more screens of this group.

SMILES	SKKanGAS inh	ATG4B inhibitor	PfHsp90 yeast 2	tim10-1 inh	TIM10 inh	tim23-1 inh	tim10-1 conf	tim10 confirm	tim23-1 conf
Cc1cc(NS(=O)(=O)Cc2ccccc2)cc(C)c1OCC(=O)N1CCOCC1	-4.3	-0.3	6.5	-0.7	-0.1	-2.5	.	.	.
COc1cc(OC)c(NC(=S)Nc2cc(Cl)cc(Cl)c2)cc1Cl	2.5	19.8	-4.2	54.5*	41.1*	53.7*	52.7*	-9.4	58.5*
COc1ccc(/C=C/C(=O)c2ccc([N+](=O)[O-])o2)cc1OC	66.9*	0.7	.	91.0*	95.7*	90.1*	88.8*	98.2*	97.2*
CS(=O)c1nc(-c2ccc(Br)cc2)cc(-c2ccccc2)c1C#N (stereo not given)	-0.7	6.7	0.4	40.8*	20.2	67.6*	45.6*	.	59.7*
COc1nc(NC23CC4CC(CC(C4)C2)C3)nc(OC)n1	2.3	-5.3	-48.4	32.4	11.6	35.1	.	.	.
COc1ccc(S(=O)(=O)Nc2cc(SCC(=O)O)c(O)c3ccccc23)cc1	3.4	-6.0	9.8	44.1*	32.7	58.4*	28.1	.	-16.7
COc1ccc(CS(=O)(=O)/C(Cl)=C(/Cl)C(=O)Nc2ccc(OC)nc2)cc1	-4.1	-8.5	-51.3	72.7*	52.3*	72.0*	65.9*	58.4*	76.1*
O=C(c1ccccc1N(Cc1ccccc1)S(=O)(=O)c1ccccc1)N1CCOCC1	1.7	3.7	-32.8	4.1	-1.4	22.2	.	.	.
c1coc(CN(Cc2cccs2)Cc2nnnn2C2CCCCC2)c1	6.4	12.3	-21.2	22.3	21.7	27.7	.	.	.
O=C(CC1CC2CCC1C2)OCC(=O)c1c[nH]c2ccccc12 (stereo not given)	-5.6	-8.0	1.3	41.6*	35.0	51.9*	25.6	.	67.6*
O=C(Nc1nccs1)C1CC(=O)N(c2ccccc2)C1 (stereo not given)	-2.1	-9.3	-5.5	-22.1	6.0	-3.4	.	.	.
CC1CCN(c2ccc([N+](=O)[O-])cc2C(=O)NCC2CCCO2)CC1 (stereo not given)	27.4	0.6	-3.4	15.7	1.7	20.6	.	.	.
O=C(Cn1cnc2ccccc21)N1CCc2ccccc21	-7.2	4.1	17.3	9.9	-1.7	-3.4	.	.	.
Cc1cccc(/C(N)=N/OC(=O)c2ccncc2)c1	-1.2	9.2	-50.3	25.6	36.0	8.3	.	.	.
CC(C)CC(=O)O/N=C1\C(=O)N(c2ccccc2)c2ccccc21	-9.0	-6.8	-18.7	62.8*	49.6*	54.4*	58.8*	73.7*	61.7*
COc1ccc(S(=O)(=O)CC(=O)c2cc3cc(Br)ccc3oc2=O)cc1	3.0	10.4	9.9	62.0*	30.5	71.8*	50.2*	.	85.5*
CCOC(=O)CNc1c(-c2ccccc2)nc2ccc(Cl)cn12	-6.5	-0.4	73.4	40.4*	40.3*	51.3*	32.8*	2.5	51.0*
O=C(Nc1ccc(Cl)cc1)c1ccco1	-2.4	-0.7	-16.1	-23.7	1.1	8.1	.	.	.
O=[N+]([O-])c1ccc(NC(=S)NCCc2ccc(Cl)cc2)cc1	98.5*	-5.0	107.6*	64.7*	72.0*	65.1*	72.7*	85.4*	67.6*
CC(C)(C)n1nnnc1C(c1cccs1)N(Cc1cccnc1)Cc1ccccc1Cl (stereo not given)	15.0	5.4	-8.7	35.9	34.0	46.0	.	.	.
O=C(c1cccc(Br)c1)c1conc1C(=O)c1ccco1	-9.3	-2.3	-8.2	48.1*	42.5*	54.4*	44.0*	38.0*	58.5*
CC(c1ccccc1)N1C(=O)/C(=C/c2ccncc2)SC1=S (stereo not given)	5.9	-1.1	-12.0	66.4*	62.5*	72.6*	61.2*	72.7*	28.5
Cn1c(/C(C#N)=C/C2CC=CCC2)nc2ccccc21 (stereo not given)	19.3	-16.1	-16.7	42.7*	33.8	68.7*	39.4*	.	51.0*
COC(=O)c1cc(-c2ccc(NC(C)=O)cc2)nc2ccccc12	-1.5	-10.9	-8.2	50.2*	36.1	53.2*	38.5*	.	57.4*
Nc1cc(Cl)nc(N/N=C/c2c(O)ccc3ccccc23)n1	-12.4	-39.3	-2.9	49.8*	44.5*	66.1*	38.3*	-9.2	70.0*
SMILES	SKKanGAS inh	ATG4B inhibitor	PfHsp90 yeast 2	tim10-1 inh	TIM10 inh	tim23-1 inh	tim10-1 conf	tim10 confirm	tim23-1 conf
O=C(Nc1c(C(=O)Nc2cccc(F)c2)oc2ccccc12)c1ccc2c(c1)OCO2	-0.1	-1.2	14.0	11.7	-32.0	-2.9	.	.	.
COc1cc(OC)cc(C(=O)O/N=C(\N)c2ccccn2)c1	4.8	11.4	.	3.0	1.1	23.3	.	.	.
O=C(NC(=S)Nc1ccccc1N1CCOCC1)c1ccccc1F	20.6	13.6	-69.0	51.8*	38.9	57.2*	43.5*	.	55.2*
O=C(O)c1cc(-c2c[nH]c3ccccc23)nc2ccc3ccccc3c12	-10.0	6.0	-16.1	3.0	-1.7	6.4	.	.	.
CC(=O)c1cc(NC(=O)c2ccc(C)cc2)c(=O)oc1C	4.2	9.7	9.0	35.0	17.3	29.1	.	.	.
COCCOC(=O)c1[nH]c2c(c1C)C(=O)C(C(=O)OC)C(C)C2 (stereo not given)	-9.5	1.2	0.7	-8.4	1.3	6.6	.	.	.
COc1cccc(/C=C2\SC(=S)N(CCCC(=O)N(CCO)c3ccccc3)C2=O)c1	13.8	-3.6	-27.1	43.8*	23.7	50.5*	29.6	.	53.7*
COc1cc(/C=C/C(=O)OCC(=O)NCc2ccc(F)cc2)ccc1O	.	-4.4	-0.2	-3.7	1.5	-2.5	.	.	.
CC1=CCC(C(=O)O)C(C(=O)Nc2nc3ccc(S(C)(=O)=O)cc3s2)C1 (stereo not given)	1.1	2.2	7.7	12.3	-9.0	-13.8	.	.	.
Nn1c(-c2ccc(F)cc2)nc2ccccc2c1=O	1.8	0.3	-13.4	15.2	9.5	15.2	.	.	.
Nc1c(C(=O)Nc2ccc(Br)cc2)sc2nc(-c3ccco3)ccc12	36.2	13.3	-4.7	12.8	17.2	5.5	.	.	.
CCC(C)c1ccc(OCCN2CCCC2)cc1 (stereo not given)	0.4	-7.9	-7.0	-2.2	11.8	-7.9	.	.	.
Nc1ccc(C23CC4CC(CC(O)(C4)C2)C3)cc1	-5.9	-4.1	13.4	14.8	4.3	16.5	.	.	.
C/C(N)=C(/C#N)C(=O)CSc1nc2cc(Cl)ccc2s1	-0.6	-5.9	.	50.1*	43.8*	54.5*	46.1*	37.4*	55.8*
N/C(CC(=O)Nc1ccc(F)c(Cl)c1)=N\OC(=O)c1cccs1	-4.8	-3.6	-23.8	53.7*	80.8*	72.6*	36.8*	86.4*	83.2*
Nc1nc(N)c(Cc2ccc(Cl)cc2Cl)c(N)n1	2.3	-9.0	-44.3	31.5	4.8	13.7	.	.	.
O=C(NCCS(=O)(=O)N1CCC2(CC1)OCCO2)c1ccccc1	1.4	2.7	.	4.9	2.9	17.6	.	.	.
